Compound activity (PubChem)
Compounds with a hit are over-represented: about 3.6% of the library has one in this group of screens.
S16 viability – Cell viability qHTS assay in S16 Pmp22-F2sN cells. S16 Pmp22-F2sN Schwann cells viability, CellTiter-Glo, 24 h. Potency, µM (series often up to 57.5 µM), for inactives: at the highest dose activity change, negative = cytotoxicity, actives largely listed as cytotoxic. actives 0.48% (n = 43,000); further: potency means the concentration at half of the fitted maximal effect; on the % scale 0 is the no-effect control and ±100 the full control effect; nearly all actives have a fitted effect of over 65% in size
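Seed 500-1,000 S16 Pmp22-F2sN cells per well in phenol-red-free DMEM with 10% heat-inactivated FBS; pin-add 23 nL compound; incubate 24 h at 37C; add CellTiter-Glo, wait 15 min protected from light; read luminescence.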
OvCa metastasis – Primary qHTS assay for Inhibitors of ovarian cancer metastasis using an organotypic tumor microenvironment (TME) model; AID 1963576, 2024; Potency, µM (titrated, usually from 45.8 µM), for the others: at the top dose activity change, negative = inhibition, actives largely listed as inhibitors; actives 0.1% (n = 46,000); SKOV3ip1-GFP adhesion/invasion on 3D omental model, fluorescence;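 further: potency means the concentration at half of the fitted maximal effect; plate controls were DMSO wells for no effect and tomatine positive control wells for full effect; nearly all actives have a fitted effect of over 65% in size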
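qHTS, 4-pt dose (0.36-46 umol/L); SKOV3ip1-GFP, 1,200 cells/well, no FBS; primary omental fibroblast/mesothelial co-culture 48 h pre-grown; 2 h RT + 16 h 37 C; PBS wash, 4% PFA; GFP count 488/509 nm.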
HTT prom inh – Primary qHTS for Identification of Small Molecule Inhibitors of Huntingtin Promoter Activity | AID 1508623, 2021 | Potency, µM (titrated, usually from 57.5 µM), for inactives: at the highest dose activity change, negative = inhibition, actives largely listed as inhibitors | actives 0.93% (n = 48,000) | HEK293 HTT promoter firefly luciferase reporter, 24 h; further: potency means the concentration at half of the fitted maximal effect; nearly all actives have a fitted effect of over 50% in size
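Quantitative HTS used concentration series of up to 57.5 uM final on HEK293 luciferase reporter cells, 24 h at 37 degrees C. Readout was Dual-Glo firefly luminescence.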
HTT-AS promoter – Primary qHTS for Identification of Small Molecule Activators of Huntingtin-Antisense Promoter Activity | HEK293 HTT-AS promoter firefly luciferase reporter, 24 h; response scale: percent change from vehicle, -100% = no light | Potency, µM (top dose mostly 57.5 µM), for inactives: at the highest dose activity change, positive = activation, actives largely listed as activators | actives 0.24% (n = 48,000) | AID 1508624, 2021; further: potency means the concentration at half of the fitted maximal effect; nearly all actives have a fitted effect of over 55% in size
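Luminescence was read after Dual-Glo reagent and a 10 min room-temperature incubation. Values were normalized to vehicle (0% activity) and zero RLU (-100% activity). Reporter HEK293 cells had been exposed to compounds (up to 57.5 uM final) for 24 h.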
PMP22 txn – Cell-based coincidence reporter assay to measure PMP22 gene transcription in S16 Pmp22-F2sN cells - Primary screen | actives 2% (n = 43,000) | AID 1508649, 2021 | Potency, µM (titrated, usually from 57.5 µM), inactives show top-dose activity change, negative = inhibition, actives largely listed as inhibitors | S16 Pmp22-F2sN Schwann cells (luciferase reporters placed in the Pmp22 gene), FLuc/NLuc coincidence luminescence, 24 h; active means clear falling dose curves in both reporters; inconclusive means both reporters move, but less clearly or upward; inactive means either reporter flat; the % is the NLuc reporter signal; further: potency means the concentration at half of the fitted maximal effect; on the % scale 0 is the no-effect control and ±100 the full control effect
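Luminescent read-out of sequential FLuc and NLuc signals from a reporter embedded in the Pmp22 3' UTR of S16 Schwann cells, taken after 24 h compound exposure at 37C; compounds reducing both signals score as inhibitors of expression.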
pS6 MEF inh – Acumen qHTS Assay for Inhibitors of the mTORC1 Signaling Pathway in MEF (Tsc2-/-, p53-/-) Cells: Sytravon | actives 0.78% (n = 44,000) | AID 493208, 2011 | Potency, µM (top dose mostly 38.3 µM), for inactives: top-dose activity change, negative = inhibition, hits mostly inhibitors | Tsc2-/- p53-/- MEF, phospho-rpS6 immunofluorescence/PI, 24 h;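 further: potency means the concentration at half of the fitted maximal effect; plate controls were DMSO for no effect and rapamycin for full effect; nearly all actives have a fitted effect of over 50% in size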
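Tsc2-/-, p53-/- MEFs (empty-vector stable line) in DMEM + 10% FBS were treated with compounds 24 h at 37 degree Celsius, fixed, and immunostained for phospho-rpS6 (Alexa-488) with propidium iodide counterstain. Laser-scanning cytometry gave % positive cells, normalized against 7.5 nM rapamycin and DMSO.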
NLuc sat counter – Biochemical NLuc saturation counterscreen for small molecule modulators of PMP22 gene expression - Nano-Glo assay | shares compounds with PMP22 txn | Secreted NLuc enzyme (filtered S16 cell medium), Nano-Glo luminescence | Potency, µM (doses to about 57.5 µM), for the others: top-dose activity change, negative = inhibition, hits mostly inhibitors | actives 4% (n = 690) | AID 1508638, 2021; further: potency means the concentration at half of the fitted maximal effect; on the % scale 0 is the no-effect control and ±100 the full control effect
NLuc Km counter – Biochemical coelenterazine-based NLuc counterscreen for small molecule modulators of PMP22 gene expression - Km assay | shares compounds with PMP22 txn | secreted NLuc enzyme, coelenterazine luminescence, Km conditions | Potency, µM (top dose mostly 57.5 µM), without a hit: at the top dose activity change, negative = inhibition, actives largely listed as inhibitors | actives 5% (n = 690) | AID 1508639, 2021; further: potency means the concentration at half of the fitted maximal effect; on the % scale 0 is the no-effect control and ±100 the full control effect
FLuc counter – Biochemical FLuc counterscreen for small molecule modulators of PMP22 gene expression; 690 tested, under 10 active; AID 1508640, 2021; shares compounds with PMP22 txn; Potency, µM (top dose mostly 57.5 µM), for inactives: at the top dose activity, negative = inhibition, usual class: inhibitors; purified P. pyralis FLuc, luminescence, 10 min; further: % of control where 0% means no effect
Target sequence (P08659 whole entry, looked up): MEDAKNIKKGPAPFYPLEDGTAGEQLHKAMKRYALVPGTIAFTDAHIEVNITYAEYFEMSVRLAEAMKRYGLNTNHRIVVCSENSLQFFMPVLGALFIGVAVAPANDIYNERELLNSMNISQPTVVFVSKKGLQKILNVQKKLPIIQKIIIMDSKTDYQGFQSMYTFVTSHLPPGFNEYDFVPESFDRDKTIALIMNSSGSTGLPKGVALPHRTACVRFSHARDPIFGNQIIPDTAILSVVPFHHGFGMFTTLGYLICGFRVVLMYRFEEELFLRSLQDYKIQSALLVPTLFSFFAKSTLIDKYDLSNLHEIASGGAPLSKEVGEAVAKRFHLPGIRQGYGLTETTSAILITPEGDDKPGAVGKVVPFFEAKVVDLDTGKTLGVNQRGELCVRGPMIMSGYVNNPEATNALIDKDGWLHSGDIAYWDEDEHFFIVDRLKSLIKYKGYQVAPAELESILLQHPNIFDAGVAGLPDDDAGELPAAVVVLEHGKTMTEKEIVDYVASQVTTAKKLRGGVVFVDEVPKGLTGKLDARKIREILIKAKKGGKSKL
S16 F2sN tox cnf – Cell viability qHTS assay in S16 Pmp22-F2sN cells - Confirmatory screen. shares compounds with PMP22 txn. S16 Schwann cells viability, CellTiter-Glo ATP luminescence, 24 h. Potency, µM (top dose mostly 57.5 µM), for the others: at the top dose activity change, negative = viability loss, most hits filed as cytotoxic. actives 7% (n = 690); further: potency means the concentration at half of the fitted maximal effect; on the % scale 0 is the no-effect control and ±100 the full control effect
PMP22 txn conf – Cell-based coincidence reporter assay to measure PMP22 gene transcription in S16 Pmp22-F2sN cells - Confirmatory screen | AID 1508646, 2021 | actives 22% (n = 690) | S16 Schwann cells Pmp22-F2sN, dual luciferase, 24 h | shares compounds with PMP22 txn | Potency, µM (doses to about 57.5 µM), inactives show at the highest dose activity change, negative = inhibition, usual class: inhibitors; active means clear falling dose curves in both reporters; inconclusive means both reporters move, but less clearly or upward; inactive means either reporter flat; the % is the FLuc reporter signal; further: potency means the concentration at half of the fitted maximal effect
PMP22 HiBiT cnf – Cell-based HiBiT reporter assay to measure PMP22 protein expression in S16 Pmp22-HiBiT cells - Confirmatory screen | shares compounds with PMP22 txn | Potency, µM (doses to about 27.9 µM), without a hit: at the highest dose activity change, negative = inhibition, hits mostly inhibitors | 95 tested, under 10 active | S16 Schwann cells Pmp22-HiBiT, luminescence, 48 h | AID 1508647, 2021
Starred values were filed as active, the others as inactive; i = inactive; ? = inconclusive; . = no result given. Unless noted, the call rests on the fitted dose curve; in most records, active means well fitted curve in the direction sought with a large enough effect; inconclusive means small, poorly fitted or top-dose-only effect, or another doubt; inactive means no such curve, though single readings can be large; an effect the other way counts as inactive or inconclusive.

SMILES	S16 viability	OvCa metastasis	HTT prom inh	HTT-AS promoter	PMP22 txn	pS6 MEF inh	NLuc sat counter	NLuc Km counter	FLuc counter	S16 F2sN tox cnf	PMP22 txn conf	PMP22 HiBiT cnf
CNC(=O)[C@H](CC1=CN=C2C=CCC=C12)NC(=O)[C@@H](CC(=O)NO)CC(C)C	.	-6%	?	-21%	.	.	.	.	.	.	.	.
CC(C)C[C@@H](N)[C@H](O)C(=O)N[C@H](C(=O)N[C@H](C(=O)N[C@@H](CC(=O)O)C(=O)O)C(C)C)C(C)C	.	-5%	-22%	-11%	.	.	.	.	.	.	.	.
CCN(CC)CCCNC(=O)CSc1c2c(nc3cc(Cl)ccc13)CCCC2	?	?	?	-67%	6.7µM*	?	-3%	-1%	3%	?	10µM*	66%
Cc1sccc1Br	.	.	4%	-6%	.	.	.	.	.	.	.	.
CCOc1ccc(NC(=O)Cn2c(=O)n(Cc3ccc4c(c3)OCO4)c(=O)c3ccc(C(=O)NC4CCCCC4)cc32)cc1	1%	i	-15%	-16%	17µM*	0%	4%	10%	0%	?	13µM*	.
CON(C)C(=O)N1N=C(c2cc(F)ccc2F)S[C@]1(CCCN)c1ccccc1	.	3%	-22%	-30%	.	.	.	.	.	.	.	.
